Measured values from PubChem BioAssay (EPA / NIEHS).
The source made the active and inactive calls. How the source made its calls: active means hit-call score of the fitted dose curve at least 0.9, where 1 is the maximum; inactive means score below 0.9.

Legend:
[1] = ATG_CRE_CIS: Attagene CIS-FACTORIAL HepG2 Assay for human cAMP Responsive Element (CRE) binding protein 3 (AID 2282926); conditions: HepG2 CRE cis-reporter, Attagene multiplexed mRNA; actives raise or lower the signal
In short: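 Readout: fluorescently labelled reporter transcripts resolved by capillary electrophoresis after RT-PCR, taken 24 h post-dosing in transfected HepG2. Endogenous transcription factor activity drives each cis-element reporter; gain or loss of signal fitted relative to DMSO control.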

[2] = molecular target: CCAAT/enhancer-binding protein beta (Homo sapiens) (UniProt P17676); test: ATG_C_EBP_CIS: Attagene CIS-FACTORIAL HepG2 Assay for human CCAAT/Enhancer Binding Protein (C/EBP) beta (AID 2282927); conditions: HepG2 Attagene cis-factorial transcription factor reporter; actives raise or lower the signal
CCAAT/enhancer-binding protein beta (Homo sapiens), sequence (P17676 whole entry, looked up, the tested form may be a part): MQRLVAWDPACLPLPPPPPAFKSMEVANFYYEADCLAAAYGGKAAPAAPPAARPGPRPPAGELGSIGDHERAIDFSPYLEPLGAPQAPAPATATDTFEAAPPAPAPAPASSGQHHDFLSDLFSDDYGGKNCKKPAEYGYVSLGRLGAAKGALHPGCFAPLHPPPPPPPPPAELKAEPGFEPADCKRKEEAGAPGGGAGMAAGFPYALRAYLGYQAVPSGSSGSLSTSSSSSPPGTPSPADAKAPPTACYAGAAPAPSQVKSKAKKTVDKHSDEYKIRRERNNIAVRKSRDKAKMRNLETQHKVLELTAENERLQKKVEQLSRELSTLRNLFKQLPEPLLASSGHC
In short: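 Chemical-treated HepG2 cells (24 h) bearing cis-regulated reporter constructs were processed for total RNA, then reverse transcription, PCR amplification, fluorescent primer extension and fragment analysis; gain- and loss-of-signal were fitted against DMSO.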

[3] = ATG_CMV_CIS: Attagene CIS-FACTORIAL HepG2 Assay for human CMV (Internal Marker) (AID 2282928); conditions: HepG2 CMV promoter reporter, transcription factor profiling; actives raise or lower the signal;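 further: endpoint acts as a background internal control marker rather than a target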
In short: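 24 h chemical treatment, HepG2 with transient multi-reporter transfection; RNA → oligo(dT) RT → PCR → 6-FAM extension → HpaI digest → CE fluorescence. Bidirectional fit, DMSO negative control.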

[4] = ATG_DR4_LXR_CIS: Attagene CIS-FACTORIAL HepG2 Assay for human Liver X Receptor (LXR), DR4 submotif (AID 2282929); conditions: HepG2 Attagene DR4 cis-reporter, mRNA transcription; actives raise or lower the signal
In short: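 DR4 cis-reporter in HepG2, 24 h exposure. Detection: RT-PCR, 6-FAM labelling, CE fragment analysis. Endpoint fitted bidirectionally, DMSO = baseline.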

[5] = molecular target: Aryl hydrocarbon receptor (Homo sapiens) (UniProt P35869); test: ATG_Ahr_CIS: Attagene CIS-FACTORIAL HepG2 Assay for human Aryl Hydrocarbon Receptor (Ahr) (AID 2282930); conditions: HepG2 AhR cis-factorial reporter transcription; actives raise or lower the signal
Aryl hydrocarbon receptor (Homo sapiens), sequence (P35869 whole entry, looked up): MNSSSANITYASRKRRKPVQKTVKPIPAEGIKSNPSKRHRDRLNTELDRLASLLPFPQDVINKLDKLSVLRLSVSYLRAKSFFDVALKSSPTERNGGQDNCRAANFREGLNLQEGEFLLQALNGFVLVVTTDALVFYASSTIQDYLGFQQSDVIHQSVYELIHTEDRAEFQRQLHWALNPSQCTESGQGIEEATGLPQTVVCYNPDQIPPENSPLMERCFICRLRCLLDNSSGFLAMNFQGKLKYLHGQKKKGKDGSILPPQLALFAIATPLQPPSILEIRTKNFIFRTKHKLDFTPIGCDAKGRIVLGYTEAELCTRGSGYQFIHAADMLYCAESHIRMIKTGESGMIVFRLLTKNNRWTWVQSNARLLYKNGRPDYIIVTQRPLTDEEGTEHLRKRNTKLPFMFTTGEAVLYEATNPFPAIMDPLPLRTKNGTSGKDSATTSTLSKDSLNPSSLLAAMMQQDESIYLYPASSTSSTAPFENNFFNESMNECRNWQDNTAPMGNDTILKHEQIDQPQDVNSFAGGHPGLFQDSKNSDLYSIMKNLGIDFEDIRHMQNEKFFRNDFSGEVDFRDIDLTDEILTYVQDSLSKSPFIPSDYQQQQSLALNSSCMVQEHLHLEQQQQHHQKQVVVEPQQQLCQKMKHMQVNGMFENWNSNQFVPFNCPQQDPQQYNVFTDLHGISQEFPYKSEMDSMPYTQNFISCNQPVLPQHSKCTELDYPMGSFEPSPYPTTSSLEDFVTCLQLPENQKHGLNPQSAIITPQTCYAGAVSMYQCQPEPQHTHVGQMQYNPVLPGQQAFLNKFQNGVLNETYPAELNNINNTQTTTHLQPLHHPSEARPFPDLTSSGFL
In short: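 Following 24 h of chemical dosing, transfected HepG2 liver cells with cis-driven reporter units were lysed for RNA; reporter mRNA was quantified via RT-PCR and capillary electrophoresis, and responses fitted bidirectionally from DMSO.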

[6] = ATG_AP_1_CIS: Attagene CIS-FACTORIAL HepG2 Assay for human Activator Protein 1 (AP-1) (AID 2282931); conditions: HepG2 Attagene cis-factorial AP-1 reporter mRNA; actives raise or lower the signal
In short: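 Cis-regulated reporter units transiently expressed in HepG2 report endogenous transcription-factor activity. Signal: reporter mRNA at 24 h, via RT-PCR and fluorescent capillary electrophoresis. Endpoint derived by bidirectional fitting, DMSO as negative control.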

[7] = ATG_BRE_CIS: Attagene CIS-FACTORIAL HepG2 Assay for human Bone Morphogenetic Protein (BMP) Response Element (BRE) (AID 2282933); conditions: HepG2 BMP response element reporter, Attagene transcription factor profiling; actives raise or lower the signal
In short: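 Endogenous transcription factor activity at a BMP response element was monitored in transfected HepG2 cells 24 h after dosing. Fluorescent RT-PCR products were resolved by capillary electrophoresis, and activity was fitted in both directions versus DMSO.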

[8] = molecular target: Transcription factor E2F1 (Homo sapiens) (UniProt Q01094); test: ATG_E2F_CIS: Attagene CIS-FACTORIAL HepG2 Assay for human E2F Transcription Factor 1 (AID 2282935); conditions: HepG2 Attagene cis-reporter, E2F reporter RNA transcripts; actives raise or lower the signal
Transcription factor E2F1 (Homo sapiens), sequence (Q01094 whole entry, looked up): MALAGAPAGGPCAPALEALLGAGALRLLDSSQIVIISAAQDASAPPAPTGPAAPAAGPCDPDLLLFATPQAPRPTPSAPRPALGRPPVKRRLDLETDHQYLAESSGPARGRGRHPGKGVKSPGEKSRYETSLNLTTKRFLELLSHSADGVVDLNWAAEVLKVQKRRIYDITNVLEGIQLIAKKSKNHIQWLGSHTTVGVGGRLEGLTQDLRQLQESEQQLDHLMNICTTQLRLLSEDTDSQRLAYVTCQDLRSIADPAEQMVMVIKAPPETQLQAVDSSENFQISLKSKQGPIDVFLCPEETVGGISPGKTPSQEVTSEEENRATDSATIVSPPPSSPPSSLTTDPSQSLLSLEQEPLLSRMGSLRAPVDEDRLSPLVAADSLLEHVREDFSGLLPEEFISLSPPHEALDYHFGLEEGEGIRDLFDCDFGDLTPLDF
In short: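 First, HepG2 cells were transfected with reporter transcription units. Next, they were dosed for 24 h. Then RNA was isolated, converted to cDNA, PCR-amplified, FAM-labeled, HpaI-digested and analyzed by capillary electrophoresis.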

[9] = ATG_E_Box_CIS: Attagene CIS-FACTORIAL HepG2 Assay for human Enhancer Box (E-box) (AID 2282936); conditions: HepG2 E-box cis-reporter transcription, actives raise or lower the signal
In short: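 Endogenous transcription factor activity was sensed in human HepG2 liver cells through transfected cis-promoter reporter units. After 24 h of dosing, total RNA was reverse-transcribed and reporter cDNA resolved by capillary electrophoresis.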

[10] = ATG_M_61_CIS: Attagene CIS-FACTORIAL HepG2 Assay for M61 Transcription Factor (Internal Marker) (AID 2282937); conditions: HepG2 Attagene CIS-FACTORIAL M61 internal marker reporter; actives raise or lower the signal
In short: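 Background-control endpoint: HepG2 cells with cis-regulated reporter constructs, 24 h exposure, reporter mRNA detected via fluorescent primer extension and capillary electrophoresis; values from bidirectional fitting with DMSO baseline.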

[11] = ATG_EGR_CIS: Attagene CIS-FACTORIAL HepG2 Assay for human Early Growth Response 1 (EGR1) (AID 2282938); conditions: HepG2 Attagene CIS-FACTORIAL EGR reporter mRNA; actives raise or lower the signal
In short: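 Endpoint derived by bidirectional fitting versus DMSO vehicle. Method: cis-promoter reporter units transfected into HepG2, 24 h dosing, RNA isolation, RT-PCR with 6-FAM primer extension and HpaI digestion, then capillary electrophoresis fluorescence detection.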

[12] = ATG_M_19_CIS: Attagene CIS-FACTORIAL HepG2 Assay for M19 Transcription Factor (Internal Marker) (AID 2282939); conditions: HepG2 Attagene CIS-FACTORIAL M19 internal marker reporter; actives raise or lower the signal
In short: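 Background-control endpoint from a multiplexed HepG2 reporter panel. Cells carrying cis-regulated reporter constructs are treated 24 h, then reporter transcripts are amplified, fluorescently labelled and sized by capillary electrophoresis. DMSO defines baseline.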

[13] = molecular target: Hepatocyte nuclear factor 3-beta (Homo sapiens) (UniProt Q9Y261); test: ATG_FoxA2_CIS: Attagene CIS-FACTORIAL HepG2 Assay for human Forkhead box A2 (FOXA2) (AID 2282942); conditions: HepG2 cis-reporter transcription factor activity, 24 h; actives raise or lower the signal
Hepatocyte nuclear factor 3-beta (Homo sapiens), sequence (Q9Y261 whole entry, looked up): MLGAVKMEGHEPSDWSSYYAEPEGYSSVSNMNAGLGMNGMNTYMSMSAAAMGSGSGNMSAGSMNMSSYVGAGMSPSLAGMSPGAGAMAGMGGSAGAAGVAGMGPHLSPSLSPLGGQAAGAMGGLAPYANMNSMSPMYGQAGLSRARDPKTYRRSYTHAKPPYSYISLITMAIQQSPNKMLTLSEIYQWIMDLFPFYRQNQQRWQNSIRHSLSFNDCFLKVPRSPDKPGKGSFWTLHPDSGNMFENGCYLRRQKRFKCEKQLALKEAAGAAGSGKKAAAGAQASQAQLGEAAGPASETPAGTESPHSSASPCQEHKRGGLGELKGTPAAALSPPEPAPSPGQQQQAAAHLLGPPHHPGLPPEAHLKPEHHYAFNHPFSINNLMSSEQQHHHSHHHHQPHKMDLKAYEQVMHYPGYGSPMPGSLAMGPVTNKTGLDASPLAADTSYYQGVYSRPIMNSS
In short: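 Measured: reporter mRNA induction or loss in HepG2 transiently carrying multiple cis-regulated reporter units, 24 h after dosing. Quantified by RT-PCR plus capillary electrophoresis, normalised to DMSO.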

[14] = ATG_FoxO_CIS: Attagene CIS-FACTORIAL HepG2 Assay for human Forkhead box O (FoxO) (AID 2282943); conditions: HepG2 Attagene cis-reporter, FoxO element, mRNA; actives raise or lower the signal
In short: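 24 h chemical exposure, HepG2 with transient cis-MRTU transfection. RNA extraction, oligo(dT) RT, reporter-specific PCR, primer-extension labelling, HpaI digestion, CE fragment analysis; bidirectional fit, DMSO baseline.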

[15] = ATG_GATA_CIS: Attagene CIS-FACTORIAL HepG2 Assay for human GATA Binding Protein (AID 2282944); conditions: HepG2 GATA cis-element reporter, Attagene multiplex mRNA; actives raise or lower the signal
In short: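 Endogenous transcription factor activity was captured through cis-promoter-driven reporters in transfected HepG2 cells. After 24 h exposure, reporter transcripts were quantified by RT-PCR with fluorescent capillary electrophoresis, and responses fitted both directions against DMSO.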

[16] = ATG_GLI_CIS: Attagene CIS-FACTORIAL HepG2 Assay for human Zinc Finger Protein GLI1 (AID 2282945); conditions: HepG2, Attagene cis-factorial reporter mRNA, GLI element; actives raise or lower the signal
In short: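 HepG2 cells transiently transfected with cis-promoter multiplexed reporter units report endogenous transcription factor activity. After 24 h chemical exposure, reporter mRNA was quantified by RT-PCR, 6-FAM labelling, HpaI digestion and capillary electrophoresis, with bidirectional fitting against DMSO.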

[17] = ATG_AP_2_CIS: Attagene CIS-FACTORIAL HepG2 Assay for human Activator Protein 2 (AP-2) (AID 2282932); conditions: HepG2 AP-2 cis-reporter, Attagene transcription factor profiling; actives raise or lower the signal
In short: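 Cells (HepG2) transfected with promoter-driven reporter constructs, treated 24 h. Total RNA reverse-transcribed, reporter cDNA PCR-amplified, FAM-labelled by primer extension, digested, resolved by capillary electrophoresis. Activity fitted both directions versus DMSO.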

[18] = ATG_ERE_CIS: Attagene CIS-FACTORIAL HepG2 Assay for Estrogen Response Element (ERE) (AID 2282940); conditions: HepG2 ERE cis-reporter, Attagene RNA transcript; actives raise or lower the signal
In short: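 Cells used were human hepatoma HepG2, transfected with multiple reporter transcription units under cis-regulatory promoters. Reporter mRNA, read 24 h post-dosing via fluorescent RT-PCR products on capillary electrophoresis, was fitted bidirectionally relative to DMSO.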

[19] = molecular target: Retinoic acid receptor alpha (Homo sapiens) (UniProt P10276); test: ATG_DR5_RAR_CIS: Attagene CIS-FACTORIAL HepG2 Assay for human Retinoic Acid Receptor Alpha (RARE), DR5 submotif (AID 2282934); conditions: HepG2 Attagene cis-factorial RARE DR5 reporter, mRNA; actives raise or lower the signal;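 further: reporter responds to endogenous RAR alpha beta and gamma in HepG2 not RARA alone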
Retinoic acid receptor alpha (Homo sapiens), sequence (P10276 whole entry, looked up): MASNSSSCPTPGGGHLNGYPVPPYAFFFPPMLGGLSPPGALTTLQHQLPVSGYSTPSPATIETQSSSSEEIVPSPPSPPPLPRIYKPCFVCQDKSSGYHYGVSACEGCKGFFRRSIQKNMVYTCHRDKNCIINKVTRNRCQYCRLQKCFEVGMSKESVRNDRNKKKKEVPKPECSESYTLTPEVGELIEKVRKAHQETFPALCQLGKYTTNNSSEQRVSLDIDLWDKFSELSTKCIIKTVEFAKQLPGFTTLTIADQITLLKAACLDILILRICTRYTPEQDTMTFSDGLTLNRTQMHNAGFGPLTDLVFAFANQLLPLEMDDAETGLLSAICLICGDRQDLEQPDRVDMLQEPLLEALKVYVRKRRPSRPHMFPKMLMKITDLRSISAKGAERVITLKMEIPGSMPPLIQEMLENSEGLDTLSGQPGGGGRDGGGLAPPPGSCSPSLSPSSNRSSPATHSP
In short: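 Transfected HepG2 reporter cells are exposed to chemicals for 24 h. Then RNA is extracted and the DR5 element reporter transcript is measured by RT-PCR and capillary electrophoresis, with bidirectional curve fitting relative to DMSO.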

[20] = ATG_Ets_CIS: Attagene CIS-FACTORIAL HepG2 Assay for human Erythroblast Transformation Specific (ETS) (AID 2282941); conditions: HepG2 ETS cis-reporter transcription, actives raise or lower the signal
In short: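 Cis-regulated reporter mRNA induction in HepG2 (transient transfection), 24 h exposure, RT-PCR plus capillary electrophoresis detection; DMSO serves as negative control and baseline.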

Measured: AC50

O=S(=O)(O)c1cccc2c(S(=O)(=O)O)cccc12
not listed: [17] | [18] | [19] | [20]
inactive: all other assays above

Cc1ccc(O)c(C(C)(C)C)c1
active: [4] 100 µM | [12] 148 µM | [16] 173 µM
not listed: [6] | [18] | [19] | [20]
inactive: all other assays above

CC(C)OP(=O)(CP(=O)(OC(C)C)OC(C)C)OC(C)C
not listed: [6] | [19] | [20]
inactive: all other assays above

O=C1CCCCCCCCCCCCCCO1
active: [1] 120 µM | [3] 100 µM | [4] 181 µM | [5] 145 µM | [19] 100 µM
not listed: [6] | [18]
inactive: all other assays above
